Measured values as given in PubChem BioAssay (NCATS).
Records with an inconclusive call do not appear. Activity calls are given as the source filed them. Unless noted, calls come from the whole dose curve; as a rule, active = well fitted curve in the direction sought with a large enough effect; inconclusive = small, poorly fitted or top-dose-only effect, or another doubt; inactive = no such curve, though single readings can be large; an effect the other way counts as inactive or inconclusive.

Key:
[1] = AP1 Signaling Pathway (AID 357; active = well fitted curve in either direction with a large enough effect, not every such curve was filed as active; note: % is set by controls: 0 for no effect and ±100 for the full control effect)
In short: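 ME-180 cells with beta-lactamase reporter under AP-1 response element, stimulated with EC50 EGF; compounds tested in titration series, 5 h at 37 °C. CCF4 substrate added 2.5 h at room temperature; 460/530 nm emission ratio gave %activity and AC50.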

[2] = Stat Signaling Pathway (AID 446; active = well fitted curve in either direction with a large enough effect, not every such curve was filed as active;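 note: ME-180 cervical cancer cells given 40 pM IL-6 alongside compound; SIE-controlled beta-lactamase reporter measured as 460/530 nm FRET emission ratio; % is set by controls: 0 for no effect and ±100 for the full control effect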)
In short: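 FRET read-out (405 nm excitation, 460/530 nm emission) of a beta-lactamase reporter under a STAT-inducible element in ME-180 cervical carcinoma cells. Cells with compound receive 40 pM IL-6 for 5 h. Values are normalised to AC90 stimulation and AC90 JAK-inhibitor controls.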

[3] = target: Glucocorticoid receptor (Homo sapiens) (UniProt P04150); test: GR-GFP Redistribution (AID 450;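 active = compounds whose dose series gives a full or clear partial fitted curve of increased nuclear translocation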; note: potency is the fitted concentration of half-maximal effect); details: U2OS GR-GFP nuclear translocation, laser cytometry, 2 h
[4] = target: Glucocorticoid receptor (Homo sapiens) (UniProt P04150); test: GR-EFC Redistribution (AID 451; calls by dose curve; note: potency is the fitted concentration of half-maximal effect); details: CHO-K1 GR-EFC translocation, beta-gal luminescence, 2 h
In short: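 CHO-K1 cells expressing nuclear EA and GR-ED fragments of b-gal; compounds titrated up to 46 uM final, 2 h at 37 C. GR nuclear translocation read as complemented b-gal luminescence after 1 h RT detection.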

[5] = target: Mitogen-activated protein kinase 10 (Mus musculus) (UniProt Q61831); test: JNK3 AlphaScreen Assay (AID 530; active = well fitted curve in either direction with a large enough effect, not every such curve was filed as active;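 note: kinase came from lysate of stimulated human HepG2 cells; signal reports phosphorylation of biotinylated GST-cJun 1-79 at Ser73 with 10 µM ATP; % is set by controls: 0 for no effect and ±100 for the full control effect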)
In short: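 Activity was read by AlphaScreen after JNK3-containing HepG2 lysate (cytokine pre-activated) phosphorylated biotinylated GST-cJun with 10 uM ATP at room temperature. Phospho-Ser73 cJun antibody with Protein-A acceptor beads provided detection.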

[6] = target: 3',5'-cyclic-AMP phosphodiesterase 4B (Homo sapiens) (UniProt Q07343); test: qHTS Assay for Inhibitors of PDE-IV (AID 607; active = well fitted activation curve with a large enough effect in the main read-out, with a control signal flat, not every such curve was filed as active; note: % of control where 0% means no effect)
In short: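 Cell-based read-out of cAMP via a modified cyclic nucleotide-gated channel and membrane potential dye (535/590 nm) in HEK293 cells expressing PDE4 endogenously. Compounds tested up to 22.9 uM final; 100 uM RO 20-1724 reference.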

[7] = qHTS Assay for Lipid Storage Modulators (AID 1519; calls by dose curve); details: Drosophila S3 cells, BODIPY lipid droplet/cell ratio, laser cytometry, cells loaded with oleic acid; for activity change, negative = inhibition: at 25.7 µM (top of the series)
In short: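 Cells seeded at 5,000 per well were treated with compounds over a concentration series and loaded with oleic acid (400 uM, as added). Lipid droplet fluorescence (488 nm excitation, 500-530 nm channel) was read by laser-scanning cytometry and normalized to 20 uM Triacsin C.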

[8] = target: ATP-dependent 6-phosphofructokinase (Trypanosoma brucei brucei) (UniProt O15648); test: qHTS Assay to Find Inhibitors of T. brucei phosphofructokinase: hit validation (AID 492961); note: % is set by controls: 0 for no effect and ±100 for the full control effect
In short: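 Luminescence from ADP-Glo reports ADP generated as T. brucei PFK (1.25 nM) phosphorylates 0.5 mM fructose-6-phosphate using 0.1 mM ATP. Reactions ran 45 min at room temperature, pH 8.0.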

[9] = target: Ubiquitin carboxyl-terminal hydrolase 1 (Homo sapiens) (UniProt O94782); test: Inhibitors of USP1/UAF1: Pilot qHTS (AID 504865);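 note: rhodamine fluorescence freed from ubiquitin-rhodamine substrate followed over time; top concentration of the series differs between compounds; % is set by controls: 0 for no effect and ±100 for the full control effect; nearly all actives have a fitted effect of over 35% in size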
In short: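 Deubiquitinase activity followed as kinetic rhodamine fluorescence release from 150 nM Ub-Rho. 1 nM USP1/UAF1 with compound, after 15 min room-temperature preincubation, in HEPES pH 7.8 buffer containing TCEP, EDTA, BSA and Tween-20.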

[10] = target: Luciferin 4-monooxygenase (Photinus pyralis) (UniProt P08659); test: Biochemical firefly luciferase enzyme assay for NPC (AID 624030);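 note: purified P. pyralis luciferase at 10 nM with luciferin and ATP substrate; 0% = DMSO and -100% = full luciferase inhibition by PTC124 control; nearly all actives have a fitted effect of over 70% in size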
In short: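 Purified P. pyralis luciferase at 10 nM in 50 mM Tris Acetate (final), luminescence read within 5 minutes of enzyme addition to compounds. Activity normalised to PTC124 versus DMSO; concentration-response curves classed by r2, magnitude and activity.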

[11] = S16 Schwann cell PMP22 intronic element firefly luciferase assay (AID 624032);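 note: plate controls were DMSO for no effect and PTC124 positive control mean for full effect; nearly all actives have a fitted effect of over 30% in size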
In short: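 Rat S16 Schwann cells stably carrying firefly luciferase driven by a PMP22 intronic element, in 10% FBS, treated 24 h at 37 C. ONE-Glo luminescence normalized to PTC124 control and DMSO (0%); curves classed by r2, magnitude and activity.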

[12] = qHTS profiling for inhibitors of Plasmodium falciparum proliferation (AID 504749);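 note: 0% = DMSO vehicle and full inhibition = artemisinin control; nearly all actives have a fitted effect of over 60% in size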; details: P. falciparum in erythrocytes, SYBR Green DNA, 72 h, at 12.8 µM (top of the series)
In short: (§1)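 Each compound contacts P. falciparum-infected red blood cells for 72 h at 37 C; lysis buffer (Tris, EDTA, saponin, Triton X, SYBR Green I) is added and fluorescence measured next morning; values normalized to controls.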

AS120 = test: as above; details: P. falciparum in erythrocytes, SYBR Green DNA, 72 h; series mostly up to 12.8 µM
In short: as §1

C2A = test: as above; details: P. falciparum in erythrocytes, SYBR Green DNA, 72 h; series mostly up to 12.8 µM
In short: as §1

CP238 = test: as above; details: P. falciparum in erythrocytes, SYBR Green DNA, 72 h; series mostly up to 12.8 µM
In short: as §1

CP250 = test: as above; details: P. falciparum in erythrocytes, SYBR Green DNA, 72 h; series mostly up to 12.8 µM
In short: as §1

CP252 = test: as above; details: P. falciparum in erythrocytes, SYBR Green DNA, 72 h; series mostly up to 12.8 µM
In short: as §1

HB3 = test: as above; details: P. falciparum in erythrocytes, SYBR Green DNA, 72 h; series mostly up to 12.8 µM
In short: as §1

SC27B = test: as above; details: P. falciparum in erythrocytes, SYBR Green DNA, 72 h; series mostly up to 12.8 µM
In short: as §1

[13] = measured here: cell count channel max response
[14] = measured here: lipid channel max response

Sequence of Luciferin 4-monooxygenase (Photinus pyralis) (P08659 whole entry, looked up): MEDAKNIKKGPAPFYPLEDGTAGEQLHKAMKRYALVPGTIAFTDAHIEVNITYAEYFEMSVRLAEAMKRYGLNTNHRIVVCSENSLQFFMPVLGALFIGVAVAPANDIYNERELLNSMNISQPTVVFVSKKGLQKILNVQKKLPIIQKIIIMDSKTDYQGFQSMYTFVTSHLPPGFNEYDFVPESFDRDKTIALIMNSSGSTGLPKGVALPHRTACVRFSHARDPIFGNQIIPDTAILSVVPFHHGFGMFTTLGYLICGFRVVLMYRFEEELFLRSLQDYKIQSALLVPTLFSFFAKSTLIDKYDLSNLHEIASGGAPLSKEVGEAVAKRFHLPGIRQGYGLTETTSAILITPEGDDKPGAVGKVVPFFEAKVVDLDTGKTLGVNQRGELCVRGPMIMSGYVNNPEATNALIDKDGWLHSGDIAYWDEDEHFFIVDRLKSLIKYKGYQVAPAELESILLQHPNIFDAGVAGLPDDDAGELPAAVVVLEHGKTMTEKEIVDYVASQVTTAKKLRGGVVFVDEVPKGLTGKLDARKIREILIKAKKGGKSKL
Sequence of Ubiquitin carboxyl-terminal hydrolase 1 (Homo sapiens) (O94782 whole entry, looked up): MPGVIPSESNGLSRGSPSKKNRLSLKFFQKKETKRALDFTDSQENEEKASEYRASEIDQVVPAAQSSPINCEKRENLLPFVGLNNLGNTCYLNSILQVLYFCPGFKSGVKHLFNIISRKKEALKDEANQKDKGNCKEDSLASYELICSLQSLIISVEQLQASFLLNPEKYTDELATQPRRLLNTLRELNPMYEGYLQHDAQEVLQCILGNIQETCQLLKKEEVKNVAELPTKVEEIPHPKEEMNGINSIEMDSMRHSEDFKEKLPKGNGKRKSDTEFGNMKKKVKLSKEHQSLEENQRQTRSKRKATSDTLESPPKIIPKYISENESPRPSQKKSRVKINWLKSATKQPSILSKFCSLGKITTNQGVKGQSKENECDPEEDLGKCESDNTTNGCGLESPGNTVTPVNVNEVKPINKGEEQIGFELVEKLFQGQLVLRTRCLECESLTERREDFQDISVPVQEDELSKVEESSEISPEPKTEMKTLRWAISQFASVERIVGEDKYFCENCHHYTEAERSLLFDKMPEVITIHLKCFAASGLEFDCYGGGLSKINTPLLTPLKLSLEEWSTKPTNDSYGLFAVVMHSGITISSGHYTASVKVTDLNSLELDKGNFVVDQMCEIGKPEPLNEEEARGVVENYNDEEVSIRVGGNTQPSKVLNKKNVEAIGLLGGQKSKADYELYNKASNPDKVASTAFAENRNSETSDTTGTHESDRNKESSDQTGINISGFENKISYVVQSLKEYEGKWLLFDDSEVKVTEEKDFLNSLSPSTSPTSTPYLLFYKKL
Sequence of ATP-dependent 6-phosphofructokinase (Trypanosoma brucei brucei) (O15648 whole entry, looked up): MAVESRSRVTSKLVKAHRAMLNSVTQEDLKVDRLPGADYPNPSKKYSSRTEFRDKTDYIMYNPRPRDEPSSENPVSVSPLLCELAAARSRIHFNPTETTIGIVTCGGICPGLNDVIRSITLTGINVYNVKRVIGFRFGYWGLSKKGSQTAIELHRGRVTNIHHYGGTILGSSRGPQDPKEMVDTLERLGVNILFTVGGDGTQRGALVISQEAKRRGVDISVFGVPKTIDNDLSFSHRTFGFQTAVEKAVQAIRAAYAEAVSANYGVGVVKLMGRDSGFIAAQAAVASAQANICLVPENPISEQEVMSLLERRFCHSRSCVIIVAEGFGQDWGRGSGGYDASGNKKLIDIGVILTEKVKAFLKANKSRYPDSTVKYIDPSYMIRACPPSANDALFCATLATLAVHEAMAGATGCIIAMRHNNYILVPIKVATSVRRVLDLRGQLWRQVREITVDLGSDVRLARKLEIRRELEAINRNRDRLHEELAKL
Sequence of Glucocorticoid receptor (Homo sapiens) (P04150 whole entry, looked up, the tested form may be a part): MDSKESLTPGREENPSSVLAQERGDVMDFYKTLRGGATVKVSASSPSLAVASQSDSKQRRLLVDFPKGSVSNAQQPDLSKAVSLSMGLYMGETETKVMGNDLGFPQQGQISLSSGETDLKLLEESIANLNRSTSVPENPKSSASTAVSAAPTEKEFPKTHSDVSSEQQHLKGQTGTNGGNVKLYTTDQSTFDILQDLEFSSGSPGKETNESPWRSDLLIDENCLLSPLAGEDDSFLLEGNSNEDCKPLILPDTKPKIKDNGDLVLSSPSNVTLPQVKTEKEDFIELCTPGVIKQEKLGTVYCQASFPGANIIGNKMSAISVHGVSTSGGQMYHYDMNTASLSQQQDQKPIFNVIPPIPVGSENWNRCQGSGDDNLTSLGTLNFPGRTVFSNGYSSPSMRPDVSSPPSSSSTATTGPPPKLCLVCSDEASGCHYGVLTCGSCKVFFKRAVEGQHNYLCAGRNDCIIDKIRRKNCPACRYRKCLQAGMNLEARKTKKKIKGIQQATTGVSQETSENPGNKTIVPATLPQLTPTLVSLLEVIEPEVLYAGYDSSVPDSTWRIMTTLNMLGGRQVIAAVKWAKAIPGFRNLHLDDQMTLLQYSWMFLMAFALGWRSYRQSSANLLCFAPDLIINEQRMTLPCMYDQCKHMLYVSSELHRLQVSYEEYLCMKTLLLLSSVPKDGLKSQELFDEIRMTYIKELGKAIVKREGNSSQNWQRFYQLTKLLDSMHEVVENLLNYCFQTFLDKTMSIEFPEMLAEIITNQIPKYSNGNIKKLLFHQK
Sequence of 3',5'-cyclic-AMP phosphodiesterase 4B (Homo sapiens) (Q07343 whole entry, looked up): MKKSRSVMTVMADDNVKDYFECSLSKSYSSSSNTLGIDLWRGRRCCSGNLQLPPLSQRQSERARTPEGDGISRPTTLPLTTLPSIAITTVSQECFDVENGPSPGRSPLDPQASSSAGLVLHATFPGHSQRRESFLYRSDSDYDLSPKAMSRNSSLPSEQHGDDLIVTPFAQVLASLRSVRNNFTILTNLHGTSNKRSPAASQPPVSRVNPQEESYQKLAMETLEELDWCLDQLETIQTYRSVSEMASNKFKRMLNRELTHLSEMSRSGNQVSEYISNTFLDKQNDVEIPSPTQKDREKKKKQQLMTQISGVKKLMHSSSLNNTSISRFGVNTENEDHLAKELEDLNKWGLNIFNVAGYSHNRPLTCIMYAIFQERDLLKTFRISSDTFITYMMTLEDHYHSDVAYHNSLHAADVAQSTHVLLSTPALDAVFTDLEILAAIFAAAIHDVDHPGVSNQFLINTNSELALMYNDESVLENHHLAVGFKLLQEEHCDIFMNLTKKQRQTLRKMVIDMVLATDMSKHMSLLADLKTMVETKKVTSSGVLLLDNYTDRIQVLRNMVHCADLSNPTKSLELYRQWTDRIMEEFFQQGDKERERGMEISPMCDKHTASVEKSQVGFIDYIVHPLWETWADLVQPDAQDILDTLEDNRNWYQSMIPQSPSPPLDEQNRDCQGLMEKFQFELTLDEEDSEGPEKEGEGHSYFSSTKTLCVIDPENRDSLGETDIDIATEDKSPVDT

CC1=C(C(=O)O)N2C(=O)[C@@H](NC(=O)[C@@H](N)c3ccc(O)cc3)[C@@H]2SC1
inactive: outcome [1] | outcome [2] | Potency [3] > 20.6 µM | Potency [4] > 20.6 µM | Potency [5] | outcome [6] | activity change, negative = inhibition [7] 1.21% | outcome [8] | Potency [9] | Potency [10] | Potency [11] | activity, negative = inhibition ([12]; parasite line A) 9.01% | activity, negative = inhibition ([12]; parasite line B) 1.57% | Potency (AS120) | Potency (C2A) | Potency (CP238) | Potency (CP250) | Potency (CP252) | Potency (HB3) | Potency (SC27B)
-1.1%: max response [7, 13]
-2.01%: max response [7, 14]

CN1CCO[C@H](c2ccccc2)c2ccccc2C1
-10.4%: max response [7, 13]
inactive: outcome [1] | outcome [2] | Potency [5] | activity change, negative = inhibition [7] -1.73% | outcome [8] | Potency [9] | Potency [10] | Potency [11] | activity, negative = inhibition ([12]; parasite line A) -5.98% | activity, negative = inhibition ([12]; parasite line B) 0.83% | Potency (C2A) | Potency (CP250) | Potency (CP252) | Potency (HB3) | Potency (SC27B)
-11.4%: max response [7, 14]

C[N+](C)(CCCOc1ccccc1)c1ccccc1
5.95%: max response [7, 14]
0.349%: max response [7, 13]
inactive: outcome [1] | outcome [2] | Potency [4] > 20.6 µM | Potency [5] | outcome [6] | activity change, negative = inhibition [7] 3.08% | Potency [9]

CCN(CCCCOC(=O)c1ccc(OC)c(OC)c1)[C@@H](C)Cc1ccc(OC)cc1
inactive: outcome [1] | outcome [2] | Potency [3] > 20.6 µM | Potency [4] > 20.6 µM | Potency [5] | activity change, negative = inhibition [7] -1.1% | outcome [8] | Potency [9] | Potency [10] | Potency [11] | activity, negative = inhibition ([12]; parasite line A) -10.8% | activity, negative = inhibition ([12]; parasite line B) -8.1% | Potency (AS120) | Potency (C2A) | Potency (CP238) | Potency (CP250) | Potency (CP252) | Potency (HB3) | Potency (SC27B)
-7.41%: max response [7, 13]
-6.28%: max response [7, 14]

CC1(C)[C@@H](OC(=O)CCC(=O)O)CC[C@@]2(C)[C@H]1CC[C@@]1(C)[C@H]2C(=O)C=C2[C@H]3C[C@](C)(C(=O)O)CC[C@]3(C)CC[C@@]21C
-1.7%: max response [7, 13]
inactive: outcome [1] | outcome [2] | Potency [3] > 20.6 µM | Potency [4] > 20.6 µM | Potency [5] | outcome [6] | activity change, negative = inhibition [7] -0.623% | outcome [8] | Potency [9] | Potency [10] | Potency [11] | activity, negative = inhibition ([12]; parasite line A) -5.96% | activity, negative = inhibition ([12]; parasite line B) 13.4% | Potency (AS120) | Potency (C2A) | Potency (CP238) | Potency (CP250) | Potency (CP252) | Potency (HB3) | Potency (SC27B)
-2.85%: max response [7, 14]
